Laboratory results taken from PubChem BioAssay (NCI).
The panel holds about 83,000 compounds, 20% with a hit somewhere; the sample as a whole holds those more often.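 Each cell line was grown in a 96-well plate and treated with one concentration of compound for 48 hours. Values below 10 were considered active.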 Active and inactive are the calls of the source.

Columns and labels:
Test in all cases: NCI-60 one-dose screen, 48 h (100 = growth as untreated, 0 = no growth, -100 = all killed)
Settings in all cases: 10 µM unless noted
[1] = tested on: SR leukemia
[2] = tested on: RPMI-8226 leukemia
[3] = tested on: OVCAR-8 ovarian
[4] = tested on: OVCAR-5 ovarian
[5] = tested on: OVCAR-4 ovarian
[6] = tested on: SK-OV-3 ovarian
[7] = tested on: IGROV1 ovarian
[8] = tested on: OVCAR-3 ovarian
[9] = tested on: HS 578T breast
[10] = tested on: NCI/ADR-RES ovarian
[11] = tested on: T-47D breast
[12] = tested on: BT-549 breast
[13] = tested on: MDA-MB-435 melanoma
[14] = tested on: SW-620 colon
[15] = tested on: MCF7 breast
[16] = tested on: HCT-116 colon
[17] = tested on: HCC-2998 colon
[18] = tested on: KM12 colon

Measured: growth

O=C(c1ccccc1)c1ccc(Oc2ccc([N+](=O)[O-])cc2[N+](=O)[O-])cc1
inactive: [1] 14.6% | [2] 35.2% | [3] 41.5% | [4] 59.9% | [5] 28.5% | [6] 99.9% | [8] 48.7% | [9] 90.7% | [11] 66.1% | [15] 15.6% | [17] 97.8%
active: [7] 1.87% | [10] 4.04% | [12] -1.35% | [13] -43.7% | [14] 3.07% | [16] -12.8% | [18] -17.8%

C=C1CC[C@@H]2[C@](C)(COC(C)=O)[C@H](OC(C)=O)CC[C@@]2(C)[C@@H]1CC(NCc1ccccc1)C1=CCOC1=O (stereo partly drawn)
active: [2] 3.18%
inactive: [1] 20.9% | [3] 28.2% | [4] 102% | [5] 35.9% | [6] 79.2% | [7] 62.9% | [8] 31.8% | [9] 86.4% | [10] 23.5% | [11] 14.2% | [12] 28.1% | [13] 27.9% | [14] 47.3% | [15] 29.8% | [16] 42.3% | [17] 93.7% | [18] 39.1%

CCN1CCN(c2nc(NNC(=O)Cc3ccccc3)nc(N3CCN(C(c4ccccc4)c4ccccc4)CC3)n2)CC1
inactive: [2] 36.6% | [3] 64.4% | [4] 102% | [5] 86.6% | [6] 114% | [7] 64.1% | [8] 46.2% | [9] 96.1% | [10] 90.4% | [11] 29.9% | [12] 88.1% | [14] 16.5% | [15] 33.9% | [16] 28.3% | [17] 38.5% | [18] 59%
active: [1] -22.3% | [13] -33.7%

O=C(Nc1cccc(Cl)c1)Nc1cccc(Cl)c1
inactive: [1] 66.4% | [3] 77% | [4] 86.8% | [5] 62.4% | [6] 93.4% | [7] 91.4% | [8] 15.1% | [9] 80.7% | [10] 55.6% | [11] 19.4% | [12] 96.7% | [13] 88.8% | [14] 81% | [15] 64.3% | [16] 42.5% | [17] 72.6% | [18] 43.6%
active: [2] 3.08%

CC1(C)CC2(C)CC(=O)C1C(C(=O)O)C2C(=O)O (stereo not drawn)
inactive: [1] 90% | [2] 106% | [3] 102% | [4] 98.3% | [5] 109% | [6] 101% | [7] 109% | [8] 105% | [9] 102% | [10] 113% | [11] 94.9% | [12] 116% | [13] 118% | [14] 108% | [15] 95.5% | [16] 113% | [17] 103% | [18] 107%

CC[C@H]1CN2CCc3cc(OC)c(OC)cc3C2C[C@@H]1CC1NCCc2cc(OC)c(OC)cc21 (stereo partly drawn)
active: [1] -9.39% | [2] -41% | [3] -20.6% | [4] -12% | [5] -9.56% | [6] -1.2% | [7] -22.9% | [8] -30.9% | [9] -12% | [10] -9.95% | [11] -15.1% | [12] -11% | [13] -71.2% | [14] -20.3% | [15] -2.18% | [16] -22.9% | [17] -47.8% | [18] -37.2%

COc1ccc2c(c1)sc1nc(-c3ccc(Br)cc3)cn12
active: [7] -23.9%
inactive: [1] 120% | [2] 112% | [3] 102% | [4] 101% | [5] 100% | [6] 117% | [8] 122% | [9] 125% | [10] 92.4% | [11] 85% | [12] 120% | [13] 103% | [14] 101% | [15] 80.4% | [16] 92.4% | [17] 115% | [18] 102%

Oc1c(Cl)cc(Cl)c(Cl)c1Cc1c(O)c(Cl)cc(Cl)c1Cl
active: [2] 6.95% | [3] 7.43% | [9] -1.24% | [10] 3.82% | [16] 3.93% | [17] 7.48% | [18] 8.09%
inactive: [1] 63.9% | [4] 39.4% | [5] 29.5% | [6] 19.1% | [7] 25.1% | [8] 10.8% | [11] 33.8% | [12] 17.2% | [13] 10.4% | [14] 16.7% | [15] 10.3%

Cc1[nH]ccc2cc3nc4ccccc4c3cc12
inactive: [2] 15.9% | [3] 20.6% | [4] 42% | [5] 38.4% | [6] 34.7% | [7] 23.6% | [8] 41.6% | [9] 55.3% | [10] 24.9% | [11] 27.7% | [12] 60.3% | [13] 33.9% | [14] 22.1% | [16] 22% | [17] 33.7% | [18] 29%
active: [1] 3.33% | [15] 7.1%

Cc1ccc(-c2c3c(N)c4c(nc3nc3c2c(C)nn3-c2ccccc2)CCC4)cc1
inactive: [2] 85.6% | [3] 88% | [4] 94.7% | [5] 124% | [6] 96.4% | [7] 96.3% | [8] 102% | [9] 87.9% | [10] 85.7% | [11] 103% | [12] 90.4% | [13] 103% | [15] 14.9% | [17] 100% | [18] 79.8%
active: [1] 6.66% | [14] 6.36% | [16] -72.5%

CNCCCn1c2c(c3ccc(F)cc3c1=O)C(=O)c1cc(OC)cnc1-2
active: [1] -9.31% | [2] -20.4% | [3] -19.8% | [4] -8.53% | [5] -5.91% | [6] -24.5% | [8] -11.4% | [10] 3.1% | [11] -2.54% | [12] -6.14% | [13] 4.12% | [14] -2.67% | [15] 0.0252% | [16] -78% | [17] 8% | [18] -0.739%
inactive: [7] 11.4% | [9] 22.1%

CC(C)Sc1nc(Cl)c(C#N)c(-c2ccc(F)cc2)n1
active: [1] -25.2%
inactive: [2] 78.5% | [3] 97.1% | [4] 99.2% | [5] 107% | [6] 110% | [7] 103% | [8] 128% | [9] 106% | [10] 105% | [11] 98.1% | [12] 108% | [13] 101% | [14] 72.2% | [15] 96.4% | [16] 62% | [17] 112% | [18] 107%

CC(C)C[C@H](NC(=O)/C=C/Cn1ccc2ccccc2c1=O)B(O)O
inactive: [2] 11.1% | [3] 86.8% | [4] 47.2% | [5] 89.3% | [6] 69.2% | [7] 77% | [9] 43.8% | [10] 106% | [11] 17.6% | [12] 27.9% | [14] 24.6% | [15] 26.5% | [16] 16.2% | [17] 62.5% | [18] 37.8%
active: [1] 9.14% | [8] 0.848% | [13] -44.3%

N#CC(C#N)C(C#N)C#N
inactive: [1] 109% | [2] 107% | [3] 97.4% | [4] 111% | [5] 98.6% | [6] 84% | [7] 112% | [8] 104% | [9] 102% | [10] 101% | [11] 87.9% | [12] 89.5% | [13] 99.8% | [14] 99.1% | [15] 95.5% | [16] 86.8% | [17] 98.4% | [18] 102%

CCOc1cc(/C=C/C(=O)CC(=O)/C=C/c2ccc(OC(=O)CNCCN(CC)CC)c(OCC)c2)ccc1OC(=O)CNCCN(CC)CC
active: [1] -42.1% | [2] -52.9% | [3] 4.23% | [4] -34.5% | [7] -67.7% | [8] 0.276% | [9] 1.48% | [12] -77.2% | [13] -21.6% | [14] -58.1% | [15] 7.36% | [16] -84.7% | [17] -71.2% | [18] -60.2%
inactive: [5] 18.1% | [6] 32.6% | [10] 16.3% | [11] 36.9%

CCN(CC)CCSc1ncnc2c1cnn2-c1ccc(S(N)(=O)=O)cc1
inactive: [1] 57% | [2] 98.2% | [3] 83.5% | [4] 112% | [5] 106% | [6] 108% | [7] 96.5% | [8] 84.4% | [9] 103% | [10] 85.2% | [11] 102% | [12] 100% | [13] 76.2% | [14] 73.5% | [15] 83.1% | [16] 70.6% | [17] 97.8% | [18] 106%
